# Compound activity as filed in PubChem BioAssay.
# G9a inh: qHTS Assay for Inhibitors of Histone Lysine Methyltransferase G9a | Histone-lysine N-methyltransferase EHMT2 (Homo sapiens), Q96KQ7 | G9a H3K9 monomethylation, AlphaScreen, 2 h | Potency, µM (doses to about 102 µM), actives largely listed as inhibitors | 350,000 tested, 8.8% active | AID 504332, 2011; note: nearly all actives have a fitted effect of over 75% in size
#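 Compounds were preincubated with 20 nM G9a for 15 min, after which biotinylated H3K9 peptide (500 nM) and SAM (20 uM) started a 2 h room-temperature reaction. Monomethylated product was quantified by antibody-based AlphaScreen chemiluminescence.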
# JMJD2A Tudor inh: qHTS Assay for Inhibitors of JMJD2A-Tudor Domain | Potency, µM (highest dose often 114 µM), actives largely listed as inhibitors | AID 504339, 2011 | 390,000 tested, 4.4% active | Lysine-specific demethylase 4A (Homo sapiens), O75164 | AlphaScreen JMJD2A-Tudor / H3K4me3 peptide binding; note: nearly all actives have a fitted effect of over 50% in size
# Six1-Eya2 blk: qHTS Assay for Inhibitors of the Six1/Eya2 Interaction; AID 651725, 2012; activity change, % (test concentration not listed); Homeobox protein SIX1 (Homo sapiens) + Protein phosphatase EYA2 (Homo sapiens), …; 360,000 tested, 0.56% active; AlphaScreen GST-Six1/His-Eya2 binding, biochemical; hits give low values; in the data active = activity change below about -65%; inconclusive = mostly about -30% to -63%
#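 Homogeneous AlphaScreen proximity assay pairing GST-Six1 with His-tagged Eya2 (added as 5X mix: 250 nM and 500 nM) in 50 mM Tris pH 8.0, 300 mM NaCl, 1 mM TCEP. Glutathione donor and nickel acceptor beads; 1 h, 37 °C, dark.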
# HP1b chromo inh: HTS for Inhibitors of HP1-beta Chromodomain Interactions with Methylated Histone Tails; Potency, µM (titrated, usually from 114 µM), hits mostly inhibitors; AlphaScreen HP1-beta / biotin-H3K9me3 peptide binding; 390,000 tested, 0.56% active; Chromobox protein homolog 1 (Homo sapiens), P83916; AID 540317, 2011; note: nearly all actives have a fitted effect of over 70% in size
#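 HP1-beta protein (50 nM final) preincubated 30 min at room temperature with biotinylated H3(1-18)K9me3 peptide (50 nM) in PBS pH 7.4, 0.01% Tween-20, then compound added for 30 min. AlphaScreen streptavidin donor/nickel chelate acceptor beads (10 ug/mL final), 30 min dark, luminescence read.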
# CtBP-E1A inh: qHTS Assay for Inhibitors of the CtBP/E1A Interaction. CtBP / adenovirus E1A interaction (AlphaScreen). AlphaScreen GST-E1A/His-CtBP binding, 1536-well; hits give low values. activity change, % (test concentration not listed). 340,000 tested, 0.49% active. AID 651724, 2012; in the data active = activity change below about -65%; inconclusive = mostly about -30% to -63%
#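 Homogeneous bead-based format: GST-tagged E1A captured on glutathione donor beads, His-tagged CtBP on nickel acceptor beads; compounds precede bead addition by 2 h at 37 °C.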
# BAZ2B inh: qHTS Assay for Inhibitors of BAZ2B | Potency, µM (top dose mostly 114 µM), most hits filed as inhibitors | AID 504333, 2011 | Bromodomain adjacent to zinc finger domain protein 2B (Homo sapiens), Q9UIF8 | AlphaScreen BAZ2B-H3K14Ac peptide displacement | 360,000 tested, 4.4% active; note: nearly all actives have a fitted effect of over 60% in size
# Target sequence (Q9UIF8 whole entry, looked up, the tested form may be a part): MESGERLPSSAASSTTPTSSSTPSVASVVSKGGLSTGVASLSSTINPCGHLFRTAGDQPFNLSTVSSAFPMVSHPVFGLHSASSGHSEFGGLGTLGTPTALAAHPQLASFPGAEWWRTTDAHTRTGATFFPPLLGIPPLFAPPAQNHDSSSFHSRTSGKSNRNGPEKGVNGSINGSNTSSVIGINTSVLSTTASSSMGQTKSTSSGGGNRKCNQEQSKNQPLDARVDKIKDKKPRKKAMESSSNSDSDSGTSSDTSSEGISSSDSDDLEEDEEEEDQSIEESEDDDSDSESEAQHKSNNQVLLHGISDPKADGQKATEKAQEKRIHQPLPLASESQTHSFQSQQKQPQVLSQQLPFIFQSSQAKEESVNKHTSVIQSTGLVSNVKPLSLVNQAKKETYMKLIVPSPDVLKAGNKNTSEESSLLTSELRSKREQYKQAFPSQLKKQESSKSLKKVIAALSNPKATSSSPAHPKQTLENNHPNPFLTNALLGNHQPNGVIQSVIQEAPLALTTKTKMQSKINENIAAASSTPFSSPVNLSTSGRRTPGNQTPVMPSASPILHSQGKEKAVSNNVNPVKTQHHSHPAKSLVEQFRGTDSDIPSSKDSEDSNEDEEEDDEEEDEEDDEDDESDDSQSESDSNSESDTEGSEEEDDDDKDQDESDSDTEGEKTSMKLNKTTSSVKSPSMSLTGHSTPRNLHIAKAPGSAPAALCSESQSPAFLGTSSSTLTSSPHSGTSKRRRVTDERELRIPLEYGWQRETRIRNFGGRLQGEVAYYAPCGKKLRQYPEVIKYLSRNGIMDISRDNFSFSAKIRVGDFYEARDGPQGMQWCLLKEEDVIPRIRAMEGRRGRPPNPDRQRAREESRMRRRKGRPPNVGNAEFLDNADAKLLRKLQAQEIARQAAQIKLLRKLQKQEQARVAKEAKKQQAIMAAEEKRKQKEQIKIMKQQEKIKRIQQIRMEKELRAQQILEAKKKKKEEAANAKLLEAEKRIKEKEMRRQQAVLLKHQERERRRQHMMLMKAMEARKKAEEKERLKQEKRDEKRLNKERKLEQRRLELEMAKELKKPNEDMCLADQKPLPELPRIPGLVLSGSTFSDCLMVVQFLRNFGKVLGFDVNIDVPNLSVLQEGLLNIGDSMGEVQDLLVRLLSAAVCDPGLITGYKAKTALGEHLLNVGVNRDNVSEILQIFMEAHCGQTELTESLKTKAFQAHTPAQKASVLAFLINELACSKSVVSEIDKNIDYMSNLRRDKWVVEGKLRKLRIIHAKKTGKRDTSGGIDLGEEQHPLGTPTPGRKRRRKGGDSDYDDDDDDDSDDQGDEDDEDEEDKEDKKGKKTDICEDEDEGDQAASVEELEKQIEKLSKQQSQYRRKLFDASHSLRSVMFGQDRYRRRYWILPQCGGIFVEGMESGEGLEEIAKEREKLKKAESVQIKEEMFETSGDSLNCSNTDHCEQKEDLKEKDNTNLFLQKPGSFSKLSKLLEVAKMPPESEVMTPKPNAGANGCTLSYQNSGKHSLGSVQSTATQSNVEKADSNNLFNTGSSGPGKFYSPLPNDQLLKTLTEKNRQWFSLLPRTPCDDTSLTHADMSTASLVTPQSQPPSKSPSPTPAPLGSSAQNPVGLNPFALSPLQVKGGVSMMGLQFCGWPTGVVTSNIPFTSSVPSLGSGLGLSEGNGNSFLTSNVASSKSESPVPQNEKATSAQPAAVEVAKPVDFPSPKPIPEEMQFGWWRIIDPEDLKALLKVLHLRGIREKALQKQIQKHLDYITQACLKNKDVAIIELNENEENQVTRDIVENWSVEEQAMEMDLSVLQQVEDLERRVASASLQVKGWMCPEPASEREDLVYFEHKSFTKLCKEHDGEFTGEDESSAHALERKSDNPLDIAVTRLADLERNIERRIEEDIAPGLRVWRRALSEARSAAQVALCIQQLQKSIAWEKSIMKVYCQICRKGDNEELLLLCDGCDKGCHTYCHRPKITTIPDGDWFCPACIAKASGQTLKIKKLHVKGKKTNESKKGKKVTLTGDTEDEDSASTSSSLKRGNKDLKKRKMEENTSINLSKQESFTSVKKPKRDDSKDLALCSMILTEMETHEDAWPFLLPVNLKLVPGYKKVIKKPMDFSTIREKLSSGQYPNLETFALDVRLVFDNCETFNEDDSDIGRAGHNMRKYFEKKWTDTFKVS
#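 Compounds, titrated to a top concentration of 110 uM, were incubated 30 min at room temperature with preformed BAZ2B/acetyl-K14 H3 peptide complex (50 nM each). Proximity signal was measured by AlphaScreen after 20 min with beads.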
# Numbers stand for hits; . = inactive; ? = inconclusive; / = no result shown; [ ] = another dose, or the depositor's remark. Only some compounds are listed: those with a hit (about 10% of all), similar ones and a draw of the others. Unless noted, calls come from the whole dose curve; as a rule, active = well fitted inhibition curve with a large enough effect; inconclusive = small, poorly fitted or top-dose-only effect; inactive = no such curve, though single readings can be large or run the other way.
SMILES,G9a inh,JMJD2A Tudor inh,Six1-Eya2 blk,HP1b chromo inh,CtBP-E1A inh,BAZ2B inh
COC(=O)/C=C1\OCc2cc(OCc3ccccc3)ccc21,/,/,.,/,.,/
O=C(COC(=O)c1cccnc1Cl)c1ccc(F)cc1,.,.,.,.,.,.
C/C(=N\Nc1ccc2nncn2n1)c1ccco1,/,.,.,.,.,.
O=S(=O)(O)c1c(NS(=O)(=O)c2ccccc2)ccc2ccccc12,/,89µM,/,.,/,/
Cc1cc2c(n1-c1ccc(Cl)cc1)CC(C)(C)CC2=O,.[12.7 µM],?,.,.,.,?
CCOc1cccc(/C=N/NC(=O)c2ccc3c(c2)OCCO3)c1O,.,?,?,.,-87,.
CC1CCCN(C(=O)/C(=C/c2ccco2)NC(=O)c2ccccc2)C1 (stereo not given),45µM,.,.,.,.,.
C=CCn1c(-c2sccc2C)n[nH]c1=S,7.9µM,7.1µM,.,.,.,.
Cc1noc(NS(=O)(=O)c2ccc(NC(=O)CSc3nc4c(cc3C#N)CCCCC4)cc2)c1C,79.4µM,.,.,.,.,.
C[C@@H]1COc2cccc(N(C)CCO)c2S(=O)(=O)N1,/,/,.,/,.,/
COc1ccc2cc1Oc1ccc(cc1)CC1c3c(cc(OC)c4c3Oc3cc5c(cc3O4)CCNC5C2)CCN1C (stereo not given),?,11µM,?,?,.,6.3µM
CNc1ccc(Br)cc(C(=O)/C=C/c2ccc(Cl)cc2Cl)c1=O,35µM,56µM,.,?,.,?
O=[N+]([O-])c1cc([N+](=O)[O-])c2oc(-c3ccccc3)c(Br)c2c1O,50µM,45µM,.,?,.,35µM
CCCCC#Cc1ccccc1CC(=O)Nc1ccccc1,7.9µM,?,.,.,.,?
CCN(CC)S(=O)(=O)c1ccc(NC(=O)c2nn(C)c3c2CSc2ccccc2-3)cc1,.,.,/,.,/,.
CCCn1nc(C(=O)NNC(=O)c2cccc(C)c2)c2ccccc2c1=O,/,.,.,.,.,/
COc1ccc(N2CCN(C(=O)CN=C3NS(=O)(=O)C(c4ccc(C)cc4)=C3C)CC2)cc1,40µM,.,.,.,.,.
O=C1C(NS(=O)(=O)c2cccs2)=C(N2CCN(c3cccc(Cl)c3)CC2)C(=O)c2ccccc21,?,7.08µM,?,?,?,8.91µM
CCNc1ncc2nc(C)c(=O)n(Cc3ccc(F)cc3)c2n1,.[0.501 µM],/,/,/,/,/
CC1(C(=O)NC(=S)N(CCC#N)c2ccccc2)CC1(Cl)Cl (stereo not given),28µM,?,.,.,.,.
COc1ccc(/C=C2\SC(=S)N(CCC(=O)Nc3ccccc3C(=O)O)C2=O)cc1,71µM,?,.,?,.,?
O=C(C[n+]1cccc(Br)c1)c1ccc(-c2ccccc2)cc1,.,.,.,.,/,.
COc1ccccc1N1CCN(Cc2cc(COC(C)C)c3cccnc3c2O)CC1,.,22µM,/,.,/,4µM
COc1ccc([C@H]2/C=C\CN(Cc3ccc(N(C)C)cc3)[C@@H](C)C(=O)N2Cc2ccc(F)cc2)cc1,/,17.8µM,?,?,-65.1,/
CC1CCc2c(sc3[nH]c(=S)n(C)c(=O)c23)C1 (stereo not given),3.5µM,?,.,?,.,.
CCN(CC)C(=S)SC1=CCS(=O)(=O)C1,20µM,.[11.4 µM],.,.,/,/
C[C@@H]1O[C@@H](O[C@H]2[C@H](O[C@H]3C[C@]4(C)C(C[C@@H](O)C5C([C@]6(C)CC[C@@H](C(C)(C)O)O6)CC[C@]54C)[C@@]4(C)CC[C@H](O)C(C)(C)C34)O[C@H](CO)[C@@H](O)[C@@H]2O)[C@H](O)[C@H](O)[C@H]1O (stereo not given in full),/,.,.,.,.,/
